Reference: PubChem BioAssay AID1159580 (chemical genetic matrix, 2015)
Where “and” joins values, the source holds several entries; their conditions need not be identical. Identical values can stand only once. Hit rate of the full screen: of about 5,500 compounds, about 2,000 (36%) were called active. Roughly 18% stayed inconclusive and do not appear here. No stated cut-off is given here; in the data, active means normalized growth mostly below about 0.91 (no sharp cut-off); inconclusive means no clear call, values can overlap the other calls; inactive means mostly above about 0.92. This is one part of the list.

Assay: chemical genetic growth profiling, strain panel (AID 1159580);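 further: tested at 20 µM; growth read once vehicle control cultures reached saturation at 30 °C; 1 = growth at the plate median or of vehicle wells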
Settings: S. cerevisiae deletion strains, growth OD

Measured: normalized growth

C[C@@H]1CC[C@@]2(NC1)O[C@H]1C[C@H]3C4CC=C5C[C@@H](O)CC[C@]5(C)C4CC[C@]3(C)C1[C@@H]2C (stereo partly drawn)
active: locus YAL021C, strain ccr4, stronger effect = lower value 0.0884 | locus YAL026C, strain drs2, stronger effect = lower value 0.0686 | locus YAL030W, strain snc1, stronger effect = lower value 0.0727 | locus YBL061C, strain skt5, stronger effect = lower value 0.246 | locus YBR009C, strain hhf1, stronger effect = lower value 0.0752 | locus YBR021W, strain FUR4, stronger effect = lower value 0.566 | locus YBR023C, strain chs3, stronger effect = lower value 0.189 | locus YBR171W, strain sec66, stronger effect = lower value 0.0867 | locus YBR229C, strain ROT2, stronger effect = lower value 0.132 | locus YBR231C, strain swc5, stronger effect = lower value 0.147 | locus YBR279W, strain paf1, stronger effect = lower value 0.431 | locus YCL011C, strain gbp2, stronger effect = lower value 0.0674 | locus YCL016C, strain dcc1, stronger effect = lower value 0.155 | locus YCL029C, strain bik1, stronger effect = lower value 0.0831 | locus YCL061C, strain MRC1, stronger effect = lower value 0.0777 | locus YCL069W, strain vba3, stronger effect = lower value 0.067 | locus YCR088W, strain abp1, stronger effect = lower value 0.0699 | locus YDL005C, strain med2, stronger effect = lower value 0.0923 | locus YDL035C, strain GPR1, stronger effect = lower value 0.086 | locus YDL040C, strain nat1, stronger effect = lower value 0.495 | locus YDL074C, strain BRE1, stronger effect = lower value 0.188 | locus YDL101C, strain DUN1, stronger effect = lower value 0.0946 | locus YDL134C, strain PPH21, stronger effect = lower value 0.0628 | locus YDL185W, strain tfp1, stronger effect = lower value 0.673 | locus YDL192W, strain arf1, stronger effect = lower value 0.123 | locus YDR001C, strain nth1, stronger effect = lower value 0.0751 | locus YDR069C, strain doa4, stronger effect = lower value 0.255 | locus YDR101C, strain arx1, stronger effect = lower value 0.132 | locus YDR137W, strain rgp1, stronger effect = lower value 0.644 | locus YDR159W, strain sac3, stronger effect = lower value 0.155 | locus YDR162C, strain NBP2, stronger effect = lower value 0.0581 | locus YDR195W, strain ref2 0.153 | locus YDR297W, strain sur2, stronger effect = lower value 0.0933 | locus YDR318W, strain mcm21, stronger effect = lower value 0.0863 | locus YDR334W, strain swr1, stronger effect = lower value 0.075 | locus YDR335W, strain msn5, stronger effect = lower value 0.0693 | locus YDR388W, stronger effect = lower value 0.0688 | locus YDR392W, strain spt3, stronger effect = lower value 0.0901 | locus YDR502C, strain sam2, stronger effect = lower value 0.0995 | locus YEL003W, strain gim4, stronger effect = lower value 0.0687 | locus YEL037C, strain rad23, stronger effect = lower value 0.0666 | locus YEL061C, strain CIN8 (second series), stronger effect = lower value 0.0639 | locus YER015W, strain faa2, stronger effect = lower value 0.0893 | locus YER016W, strain bim1, stronger effect = lower value 0.306 | locus YER110C, stronger effect = lower value 0.116 | locus YER111C, strain swi4, stronger effect = lower value 0.0797 | locus YER155C, strain BEM2 (second series), stronger effect = lower value 0.106 | locus YER155C, strain BEM2, stronger effect = lower value 0.0845 | locus YER167W, strain BCK2, stronger effect = lower value 0.0646 | locus YFR010W, strain ubp6, stronger effect = lower value 0.0951 | locus YGL078C, strain dbp3, stronger effect = lower value 0.898 | locus YGL086W, strain mad1, stronger effect = lower value 0.0765 | locus YGL173C, strain kem1, stronger effect = lower value 0.474 | locus YGL227W, strain vid30, stronger effect = lower value 0.0779 | locus YGL240W, strain doc1, stronger effect = lower value 0.262 | locus YGL248W, strain PDE1, stronger effect = lower value 0.0583 | locus YGL253W, strain hxk2, stronger effect = lower value 0.0617 | locus YGR135W, strain pre9, stronger effect = lower value 0.0806 | locus YGR252W, strain gcn5, stronger effect = lower value 0.254 | locus YHR013C, strain ard1, stronger effect = lower value 0.131 | locus YHR027C, strain rpn1, stronger effect = lower value 0.157 | locus YHR079C, strain IRE1 (second series), stronger effect = lower value 0.107 | locus YHR094C, strain hxt1, stronger effect = lower value 0.0989 | locus YHR129C, strain ARP1, stronger effect = lower value 0.0688 | locus YHR142W, strain chs7, stronger effect = lower value 0.0769 | locus YHR200W, strain rpn10, stronger effect = lower value 0.103 | locus YIL066C, strain RNR3, stronger effect = lower value 0.0582 | locus YIL073C, strain SPO22, stronger effect = lower value 0.144 | locus YIL125W, strain kgd1, stronger effect = lower value 0.886 | locus YIR030C, strain dcg1, stronger effect = lower value 0.0978 | locus YJL092W, strain hpr5, stronger effect = lower value 0.0727 | locus YJL095W, strain BCK1 (second series), stronger effect = lower value 0.0644 | locus YJL115W, strain asf1, stronger effect = lower value 0.0841 | locus YJL129C, strain trk1, stronger effect = lower value 0.0945 | locus YJL134W, strain LCB3, stronger effect = lower value 0.0822 | locus YJL154C, strain vps35, stronger effect = lower value 0.0818 | locus YJL164C, strain tpk1, stronger effect = lower value 0.0731 | locus YJL166W, strain qcr8, stronger effect = lower value 0.0704 | locus YJL168C, strain set2, stronger effect = lower value 0.121
0.0614 (active) and 1.03 (inactive): locus YJL095W, strain BCK1, stronger effect = lower value
0.0512 (active) and 1.05 (inactive): locus YHR030C, strain SLT2, stronger effect = lower value
inactive: locus YGL167C, strain pmr1, stronger effect = lower value 0.956 | locus YHR079C, strain IRE1, stronger effect = lower value 1.03
